Inhibition data for 17 molecules are collected here from ChEMBL document CHEMBL1961873, “Compounds: GSK PKIS; Assays: Nanosyn kinase panel” (2012).

SMILES strings stand for the structures.

The target in test [1] is Tyrosine-protein kinase receptor UFO (Homo sapiens) (UniProt P30530). Conditions: at 1 µM.
In test [2] the target is Tyrosine-protein kinase Blk (Homo sapiens) (UniProt P51451). Conditions: at 0.1 µM.
The target is the same in test [3]. Conditions: at 1 µM.
Test [4] deals with T1, Cytoplasmic tyrosine-protein kinase BMX (Homo sapiens) (UniProt P51813).
T1 sequence (whole entry): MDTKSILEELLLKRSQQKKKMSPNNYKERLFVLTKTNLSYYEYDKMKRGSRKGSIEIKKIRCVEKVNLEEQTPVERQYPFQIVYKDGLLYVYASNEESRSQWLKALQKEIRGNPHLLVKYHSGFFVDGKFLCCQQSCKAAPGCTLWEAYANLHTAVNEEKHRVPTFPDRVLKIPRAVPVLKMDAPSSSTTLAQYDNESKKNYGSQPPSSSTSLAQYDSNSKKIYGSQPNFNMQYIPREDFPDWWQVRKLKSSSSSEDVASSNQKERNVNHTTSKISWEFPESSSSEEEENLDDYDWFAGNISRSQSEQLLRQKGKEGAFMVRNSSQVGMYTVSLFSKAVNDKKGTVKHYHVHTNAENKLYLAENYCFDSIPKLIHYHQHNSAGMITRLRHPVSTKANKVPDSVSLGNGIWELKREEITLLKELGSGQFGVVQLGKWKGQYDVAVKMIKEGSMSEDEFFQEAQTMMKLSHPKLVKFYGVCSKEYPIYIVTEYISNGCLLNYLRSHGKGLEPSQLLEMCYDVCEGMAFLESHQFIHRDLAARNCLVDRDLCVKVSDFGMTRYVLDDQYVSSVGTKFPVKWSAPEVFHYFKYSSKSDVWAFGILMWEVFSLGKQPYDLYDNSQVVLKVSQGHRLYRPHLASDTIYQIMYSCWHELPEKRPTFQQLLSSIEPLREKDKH
Conditions: at 0.1 µM.

The target in test [5] is T1, Cytoplasmic tyrosine-protein kinase BMX (Homo sapiens). Conditions: at 1 µM.
Test [6] concerns the target Protein-tyrosine kinase 6 (Homo sapiens) (UniProt Q13882). Conditions: at 0.1 µM.
For test [7] the target is unchanged. The following applies: at 1 µM.
Test [8] has as its target Tyrosine-protein kinase BTK (Homo sapiens) (UniProt Q06187). Conditions: at 0.1 µM.
Test [9] has the same target. Conditions: at 1 µM.
Test [10] concerns the target Tyrosine-protein kinase CSK (Homo sapiens) (UniProt P41240). The following applies: at 0.1 µM.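 Note: value given is the averaged percent inhibition of CSK kinase activity, from the GSK PKIS kinase inhibitor set screening panel.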

The term inhibition denotes the change of the read-out against control, counted positive when it falls.

Sequence of Tyrosine-protein kinase CSK (Homo sapiens) (P41240 2-450 limits assumed): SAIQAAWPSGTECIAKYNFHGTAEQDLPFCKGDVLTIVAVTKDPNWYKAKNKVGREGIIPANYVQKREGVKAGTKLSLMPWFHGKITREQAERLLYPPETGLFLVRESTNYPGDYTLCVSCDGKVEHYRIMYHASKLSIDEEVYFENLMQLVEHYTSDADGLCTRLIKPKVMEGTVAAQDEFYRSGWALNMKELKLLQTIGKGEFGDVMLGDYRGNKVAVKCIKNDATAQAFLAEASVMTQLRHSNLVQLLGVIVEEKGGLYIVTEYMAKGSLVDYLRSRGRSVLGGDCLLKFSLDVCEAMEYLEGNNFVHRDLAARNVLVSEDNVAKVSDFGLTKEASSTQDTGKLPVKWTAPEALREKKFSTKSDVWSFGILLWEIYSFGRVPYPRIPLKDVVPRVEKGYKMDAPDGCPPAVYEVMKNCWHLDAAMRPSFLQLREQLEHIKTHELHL
Sequence of Tyrosine-protein kinase Blk (Homo sapiens) (P51451 2-505 limits assumed): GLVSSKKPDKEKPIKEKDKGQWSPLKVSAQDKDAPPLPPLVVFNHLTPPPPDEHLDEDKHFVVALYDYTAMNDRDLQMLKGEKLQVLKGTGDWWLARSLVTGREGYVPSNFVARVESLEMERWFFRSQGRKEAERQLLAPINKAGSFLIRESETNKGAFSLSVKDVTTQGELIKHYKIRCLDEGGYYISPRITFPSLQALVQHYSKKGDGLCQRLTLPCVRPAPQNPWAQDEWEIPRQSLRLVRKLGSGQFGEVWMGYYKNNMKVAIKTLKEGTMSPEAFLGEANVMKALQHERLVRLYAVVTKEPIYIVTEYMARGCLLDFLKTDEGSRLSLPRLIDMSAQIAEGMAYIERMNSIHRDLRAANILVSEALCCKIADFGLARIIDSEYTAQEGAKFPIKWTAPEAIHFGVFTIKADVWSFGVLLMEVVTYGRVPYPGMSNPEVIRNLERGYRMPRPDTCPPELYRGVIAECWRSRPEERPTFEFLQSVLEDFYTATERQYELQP
Sequence of Protein-tyrosine kinase 6 (Homo sapiens) (Q13882 whole entry, looked up): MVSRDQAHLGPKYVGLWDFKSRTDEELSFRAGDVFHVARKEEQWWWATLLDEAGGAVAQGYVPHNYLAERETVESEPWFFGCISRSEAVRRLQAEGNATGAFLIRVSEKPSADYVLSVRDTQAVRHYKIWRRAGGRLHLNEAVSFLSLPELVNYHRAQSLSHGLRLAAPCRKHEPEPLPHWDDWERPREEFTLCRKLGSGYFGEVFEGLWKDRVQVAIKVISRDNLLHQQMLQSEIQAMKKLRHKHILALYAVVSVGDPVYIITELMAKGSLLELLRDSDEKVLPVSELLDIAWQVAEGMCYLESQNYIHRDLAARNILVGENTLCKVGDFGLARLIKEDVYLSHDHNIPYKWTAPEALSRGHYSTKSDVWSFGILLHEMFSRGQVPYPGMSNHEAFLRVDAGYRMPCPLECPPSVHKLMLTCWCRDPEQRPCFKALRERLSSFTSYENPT
Sequence of Tyrosine-protein kinase BTK (Homo sapiens) (Q06187 whole entry): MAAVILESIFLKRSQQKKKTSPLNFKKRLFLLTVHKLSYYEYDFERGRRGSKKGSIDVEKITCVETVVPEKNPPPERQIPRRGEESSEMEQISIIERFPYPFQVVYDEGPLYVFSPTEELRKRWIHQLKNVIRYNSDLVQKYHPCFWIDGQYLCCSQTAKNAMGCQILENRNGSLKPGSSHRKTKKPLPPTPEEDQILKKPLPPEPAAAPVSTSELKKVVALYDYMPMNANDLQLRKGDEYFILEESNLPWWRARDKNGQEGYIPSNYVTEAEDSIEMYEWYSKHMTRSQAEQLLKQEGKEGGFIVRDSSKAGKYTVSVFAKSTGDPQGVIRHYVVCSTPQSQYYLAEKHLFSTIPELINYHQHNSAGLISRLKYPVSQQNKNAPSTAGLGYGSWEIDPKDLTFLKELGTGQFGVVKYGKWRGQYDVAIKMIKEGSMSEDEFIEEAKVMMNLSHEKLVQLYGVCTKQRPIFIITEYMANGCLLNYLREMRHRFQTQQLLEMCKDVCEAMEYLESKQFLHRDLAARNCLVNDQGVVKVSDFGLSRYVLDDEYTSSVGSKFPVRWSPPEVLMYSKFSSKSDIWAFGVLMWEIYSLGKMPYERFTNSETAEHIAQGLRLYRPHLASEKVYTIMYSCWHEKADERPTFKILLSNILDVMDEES
Sequence of Tyrosine-protein kinase receptor UFO (Homo sapiens) (P30530 whole entry): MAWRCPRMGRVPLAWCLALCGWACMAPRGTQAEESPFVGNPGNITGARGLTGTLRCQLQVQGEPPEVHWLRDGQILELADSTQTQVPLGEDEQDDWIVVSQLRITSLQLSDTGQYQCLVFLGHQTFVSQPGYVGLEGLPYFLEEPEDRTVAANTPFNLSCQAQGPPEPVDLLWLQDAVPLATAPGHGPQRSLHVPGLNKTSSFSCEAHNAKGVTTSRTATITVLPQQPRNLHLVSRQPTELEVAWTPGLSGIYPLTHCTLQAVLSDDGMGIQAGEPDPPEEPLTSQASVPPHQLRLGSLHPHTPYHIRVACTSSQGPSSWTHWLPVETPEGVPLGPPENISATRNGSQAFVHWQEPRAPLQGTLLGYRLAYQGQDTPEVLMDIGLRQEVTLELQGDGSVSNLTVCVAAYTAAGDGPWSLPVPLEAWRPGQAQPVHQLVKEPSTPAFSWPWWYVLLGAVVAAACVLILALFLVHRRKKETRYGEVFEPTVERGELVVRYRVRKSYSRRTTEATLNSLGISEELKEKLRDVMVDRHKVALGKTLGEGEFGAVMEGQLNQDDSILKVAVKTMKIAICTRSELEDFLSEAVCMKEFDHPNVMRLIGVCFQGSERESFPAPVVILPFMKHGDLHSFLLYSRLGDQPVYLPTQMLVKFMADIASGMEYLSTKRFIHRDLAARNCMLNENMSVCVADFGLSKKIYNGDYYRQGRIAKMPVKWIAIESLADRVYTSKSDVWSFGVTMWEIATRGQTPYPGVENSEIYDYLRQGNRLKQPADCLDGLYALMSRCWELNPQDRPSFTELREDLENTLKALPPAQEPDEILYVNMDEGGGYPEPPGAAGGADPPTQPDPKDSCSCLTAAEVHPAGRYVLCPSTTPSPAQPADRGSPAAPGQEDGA

For `c1ccc(COc2ccc(Nc3ncnc4ccc(-c5ccco5)cc34)cc2)cc1`, the inhibition is 2.06% in test [1]; 1.56% in test [2]; 3.68% in [3]; -1% in test [4]; 2.02% in test [5]; 1.6% in [6]. Moreover, the inhibition in [7] is 2.35%; in [8], 0.63%; in test [9] it was 1.73%; in [10] it was 0.39%.

On to `CCn1c(-c2nonc2N)nc2ccccc21`, for which the inhibition in test [1] was 0.96%; in [2], 1.38%; in test [3], 3.02%; in [4] it was -0.5%; in [5] it was 3.8%; in [6], 4.51%. The inhibition turned out to be 3.44% in [7], 1.6% in test [8], 2.63% in test [9] and 2.25% in [10].

As to `CC(=O)NCc1cccc(C#Cc2cncnc2Nc2ccc(OCc3cccc(F)c3)c(Cl)c2)c1`, the inhibition in test [1] was 0.14%; in [2] it was -0.03%; in [3] it was 0.29%; in [4], 2.32%; in test [5], 0.07%; in test [6], 0.12%. Besides, the inhibition in test [7] is 3.96%; in test [8] it was -1.42%; in [9], -0.78%; in [10] it was -0.86%.

With `CN1CCC(n2cnc(-c3ccc(F)cc3)c2-c2ccnc(N)n2)CC1`, the inhibition was 0.24% in [1]; 1.67% in [2]; 6.71% in [3]; 3.52% in test [4]; 4.58% in [5]; 3.49% in test [6]. In addition, the inhibition in [7] was found to be 8.09%; in test [8], 0.47%; in test [9], 0.93%; in [10], 7.73%.

Regarding `Nc1nc(-c2ccc(F)cc2)c(-c2ccc3ncccc3n2)s1`, the inhibition was -3.07% in test [1]; 4.2% in [2]; 12.1% in [3]; -2.65% in [4]; 6.23% in test [5]; 7.59% in test [6]. For the same molecule, the inhibition is 20.6% in test [7], 0.27% in test [8], 0.99% in test [9] and 5.94% in test [10].

Turning to `CC(=O)Nc1cccc(C#Cc2cncnc2Nc2ccc(OCc3cccc(F)c3)c(Cl)c2)c1`, the inhibition in test [1] was determined as 1.6%; in test [2] it was 2.4%; in test [3], 1.37%; in test [4], 0.73%; in test [5], 4.15%; in [6] it was 1.35%. Besides, the inhibition in test [7] turned out to be 1.55%; in test [8], 2.74%; in test [9], 5.12%; in [10] it was 5.08%.

In the case of `Fc1cccc(COc2ccc(Nc3ncnc4sc(-c5ccco5)cc34)cc2Cl)c1`, the inhibition was -6.25% in [1]; 4% in test [2]; 3.74% in [3]; 2.98% in test [4]; 2.36% in test [5]; 3.39% in [6]. The inhibition in [7] is 3.91%; in test [8], -1.13%; in test [9] it was 1.35%; in test [10] it was -0.1%.

On to `c1ccc(-c2nc3n(c2-c2ccc4c(c2)OCO4)CCC3)nc1`, for which the inhibition in [1] was -5.46%; in [2], 0.54%; in test [3] it was 3.25%; in test [4] it was -1.29%; in [5] it was 1%; in test [6], 0.9%. Besides, the inhibition in test [7] was 2.26%; in test [8], -0.42%; in test [9], -1.35%; in [10], 1.01%.

Turning to `COc1ccc2c(-c3ccnc(Nc4cccc(OC(F)(F)F)c4)n3)cnn2n1`, the inhibition in test [1] was -4.65%; in test [2] it was 3.16%; in test [3] it was 4.41%; in test [4], 0.75%; in [5], 8.05%; in test [6], 7.26%. The inhibition in test [7] came out at 7.21%; in [8], 1.66%; in [9] it was 2.02%; in [10], 8.18%.

As for `CCN1CCC(CC(=O)Nc2n[nH]c3nnc(-c4cccc(F)c4F)cc23)CC1`, the inhibition in [1] amounted to 0.83%; in [2], 3.37%; in test [3] it was 3.76%; in [4], 1.54%; in test [5] it was 1.09%; in test [6], 2.53%. For the same molecule, the inhibition in test [7] was 1.16%; in test [8], 0.54%; in test [9], 1.15%; in test [10], -1.69%.

Consider `Fc1ccc(-c2nn3ccccc3c2-c2ccncc2)cc1`, for which the inhibition in test [1] was 0.78%; in test [2], 0.92%; in test [3], 2.66%; in test [4], -1.75%; in test [5] it was 1.42%; in [6], -1.18%. For the same molecule, the inhibition is 7.58% in test [7], -2.02% in test [8], -1.29% in test [9] and -0.04% in test [10].

Turning to `NC(=O)c1sc(-n2cnc3ccc(C(F)(F)F)cc32)cc1OCc1ccccc1Br`, the inhibition is -3.8% in test [1]; 2.51% in test [2]; 3.45% in test [3]; 1.05% in test [4]; 2.91% in test [5]; 3.76% in [6]. The inhibition was 5.16% in test [7], -0.59% in test [8], -2.44% in [9] and 4.79% in [10].

As for `CN1CCC(n2cnc(-c3ccc(F)cc3)c2-c2ccnc(Nc3ccccc3)n2)CC1`, the inhibition in [1] was -1.45%; in [2], 2.74%; in [3], 7.18%; in [4], 6.66%; in test [5], 5.4%; in test [6], 2.56%. In addition, the inhibition in test [7] is 13.2%; in test [8] it was -0.86%; in [9], 1.25%; in test [10], 5.97%.

On to `CC1=C(C(=O)Nc2cc(Cl)c3[nH]ncc3c2)C(c2ccc(C(F)(F)F)cc2)CC(=O)N1` (stereo not given), for which the inhibition in test [1] is -2.18%; in [2], 4.37%; in [3] it was 33.2%; in test [4], 0.59%; in test [5], 4.11%; in test [6] it was 5.88%. The inhibition in [7] was 10.3%; in [8] it was -0.51%; in [9], 0.33%; in test [10] it was 4.43%.

Turning to `COc1cccc(-n2ncc3c(N/N=C/c4ccc(F)cc4)ncnc32)c1`, the inhibition in test [1] was -3.79%; in test [2], 4.91%; in test [3], 18.2%; in test [4] it was -0.31%; in test [5], 13%; in [6], 4.36%. Also, the inhibition came to 5.54% in test [7], 1.48% in test [8], 1.13% in test [9] and 3.3% in test [10].

As to `COc1cc(Nc2nccc(Nc3ccc4c(C)n[nH]c4c3)n2)cc(OC)c1OC`, the inhibition amounted to 1.16% in [1]; 12.7% in test [2]; 69.3% in test [3]; 17.5% in test [4]; 64.8% in test [5]; 11.1% in [6]. Also, the inhibition is 55.4% in test [7], 7.82% in [8], 34.9% in test [9] and 21% in test [10].

For `Clc1ccc(-c2nn3ncccc3c2-c2ccnc(Nc3ccccc3)n2)cc1`, the inhibition in test [1] was -0.77%; in test [2] it was 3.97%; in test [3], 15%; in test [4], -0.61%; in test [5], 13.9%; in [6], 7.5%. The inhibition in test [7] was determined as 40.2%; in test [8], 0.8%; in test [9], 2.63%; in [10], 0.47%.
